Hits are enriched below; roughly 2.5% of the tested compounds scored in any of these assays.
POLH inh: blocks human DNA polymerase eta activity. Q9Y253. recombinant Pol eta, fluorescent DNA replication assay. Potency, µM (doses to about 114 µM), without a hit: at the highest dose activity change, negative = inhibition, actives largely listed as inhibitors. 390,000 tested, 1.2% active. AID 588591; further: on the % scale 0 is the no-effect control and ±100 the full control effect
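Fluorescent replication assay: 50 nM final substrate added after a 15 min room-temperature compound preincubation with 10 nM enzyme. Signal taken at 0 min and again at 10 min.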
WRN helicase inh: WRN helicase (human) inhibition; Q14191; WRN helicase unwinding, fluorescent forked duplex, kinetic; AID 651768; 360,000 tested, 0.46% active; Potency, µM (doses to about 114 µM), inactives show at the top dose activity change, negative = inhibition, usual class: inhibitors; further: on the % scale 0 is the no-effect control and ±100 the full control effect; nearly all actives have a fitted effect of over 55% in size
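Screening of the MLSMR collection measured strand separation of a quenched forked DNA duplex (100 nM) by 20 nM WRN with 2 mM ATP, all final. Compounds were preincubated with enzyme 15 min at room temperature.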
L3MBTL1 block: inhibitors of human L3MBTL1 | Potency, µM (highest dose often 57.1 µM), inactives show top-dose activity, negative = inhibition, actives largely listed as inhibitors | 230,000 tested, 0.66% active | Q9Y468 | AID 485360 | AlphaScreen L3MBTL1–H3K9me1 peptide binding; further: on the % scale 0 is the no-effect control and ±100 the full control effect; nearly all actives have a fitted effect of over 60% in size
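First, the protein-peptide complex forms for 30 min at room temperature (L3MBTL1 50 nM, biotinylated H3K9me1 peptide 75 nM). Next, compounds are pin-transferred and incubated 30 min. Finally, AlphaScreen beads are added and read after 30 min.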
Pol iota inh: blocks human DNA polymerase iota activity; AID 588590; Potency, µM (series often up to 115 µM), for inactives: top-dose activity, negative = inhibition, actives largely listed as inhibitors; 390,000 tested, 1% active; Q9UNA4; Pol iota fluorescent replication assay, 10 min
Target sequence (Q9UNA4 whole entry, looked up): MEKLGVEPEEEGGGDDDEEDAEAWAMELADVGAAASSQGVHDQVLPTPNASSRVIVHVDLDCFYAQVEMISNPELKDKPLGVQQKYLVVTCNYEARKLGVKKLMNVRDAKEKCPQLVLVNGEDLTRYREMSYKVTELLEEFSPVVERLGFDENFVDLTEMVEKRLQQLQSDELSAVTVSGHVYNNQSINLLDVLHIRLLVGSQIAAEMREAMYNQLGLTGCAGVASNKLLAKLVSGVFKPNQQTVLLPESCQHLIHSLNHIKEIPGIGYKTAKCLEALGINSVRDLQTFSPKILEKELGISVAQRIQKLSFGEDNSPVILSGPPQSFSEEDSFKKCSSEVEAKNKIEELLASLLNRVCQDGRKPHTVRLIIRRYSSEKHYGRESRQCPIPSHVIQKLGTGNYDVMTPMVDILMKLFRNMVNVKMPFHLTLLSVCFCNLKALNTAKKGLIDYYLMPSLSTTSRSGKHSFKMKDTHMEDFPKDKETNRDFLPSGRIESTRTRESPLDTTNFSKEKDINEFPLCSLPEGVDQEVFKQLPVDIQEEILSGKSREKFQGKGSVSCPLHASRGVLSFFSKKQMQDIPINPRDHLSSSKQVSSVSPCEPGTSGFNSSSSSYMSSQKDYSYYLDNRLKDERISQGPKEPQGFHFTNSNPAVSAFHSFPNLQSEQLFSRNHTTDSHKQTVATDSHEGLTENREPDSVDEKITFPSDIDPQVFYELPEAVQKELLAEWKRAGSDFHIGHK
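Pol iota at 10 nM preincubated 15 min with compounds at room temperature; reaction started with fluorescent substrate, 50 nM final. Fluorescence read kinetically at 0 and 10 min; buffer-only wells as negative control.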
POLK inh: blocks human DNA polymerase kappa activity | 400,000 tested, 0.53% active | AID 588579 | Q9UBT6 | purified Pol kappa, fluorescent DNA synthesis assay, 10 min | Potency, µM (doses to about 107 µM), inactives show at the top dose activity, negative = inhibition, actives largely listed as inhibitors; further: on the % scale 0 is the no-effect control and ±100 the full control effect
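10 nM Pol kappa was preincubated with compounds for 15 min at room temperature. Reaction started with 50 nM (final) substrate. Fluorescence read kinetically at 0 and 10 min.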
POLB inh: DNA polymerase beta (human) inhibition. P06746. Pol beta primer extension/strand displacement, fluorescence kinetic. Potency, µM (highest dose often 114 µM), for the others: top-dose activity change, negative = inhibition, most hits filed as inhibitors. 340,000 tested, 1.3% active. AID 485314; further: on the % scale 0 is the no-effect control and ±100 the full control effect
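Preincubation: enzyme (10 nM) with compound, 15 min, RT. Reaction: substrate added to 50 nM final. Reads: 0 and 10 min. Analysis: normalized, Hill fit.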
PGK validate: blocks T. brucei phosphoglycerate kinase; shares compounds with POLK inh; TbPGK coupled GAPDH assay, Kinase-Glo luminescence; Potency, µM (top dose mostly 57.5 µM), for the others: at the highest dose activity change, negative = inhibition, most hits filed as inhibitors; 500 tested, 79% active; further: on the % scale 0 is the no-effect control and ±100 the full control effect; nearly all actives have a fitted effect of over 65% in size
Pol iota confirm: Inhibitors of human DNA polymerase iota, confirmation. AID 720496. shares compounds with POLK inh. 1,500 tested, 77% active. Potency, µM, actives largely listed as inhibitors. Pol iota primer extension, TAMRA/BHQ fluorescence
* marks the source's active call; other numbers are inactive results; [ ] = dose if it differs, or a comment. The call rests on the fitted dose curve; in most records, active means well fitted curve in the direction sought with a large enough effect; inconclusive means small, poorly fitted or top-dose-only effect, or another doubt; inactive means no such curve, though single readings can be large; an effect the other way counts as inactive or inconclusive. Potency means the concentration at half of the fitted maximal effect.

`COC(=O)c1c(N)sc2c1CC(C)(C)OC2` gave POLH inh -16%, WRN helicase inh -5%, L3MBTL1 block -17%, Pol iota inh inconclusive, POLK inh -8% and POLB inh 15%.
CCN(CC)c1ccc(C(=C2C=CC(=[N+](CC)CC)C=C2)c2ccc(S(=O)(=O)O)cc2S(=O)(=O)[O-])cc1 was read as POLH inh 20µM*, WRN helicase inh -6%[11.6 µM], Pol iota inh inconclusive, POLK inh -13% and PGK validate 16µM*.
COc1cc2c3cc1Oc1cc(ccc1O)CC1c4c(cc(OC)c(O)c4Oc4ccc(cc4)CC3N(C)CC2)CC[N+]1(C)C (stereo not given) was read as POLK inh -7%[60.1 µM].
Screening Cc1cccc2c(N)c3c(nc12)CCCC3 (tested in a mixture with another compound) returned POLH inh -18%, WRN helicase inh 13%, L3MBTL1 block -1%, Pol iota inh 46%, POLK inh 4% and POLB inh 5%.
Screening COc1ccc(-n2c(C)nc3c(cnn3-c3ccc(Cl)cc3)c2=O)cc1 returned POLH inh inconclusive, WRN helicase inh 2%, L3MBTL1 block 8%, Pol iota inh -7%, POLK inh -10% and POLB inh 16%.
Screening C=CCN1C(=O)/C(=C\C=C2\N(C)c3ccccc3C2(C)C)SC1=S returned POLH inh inconclusive, WRN helicase inh inconclusive, L3MBTL1 block -11%, Pol iota inh inconclusive, POLK inh -9% and POLB inh inconclusive.
Screening COc1ccc(/C=N/Nc2nncc3ccccc23)cc1 returned POLH inh 5%, WRN helicase inh -13%, L3MBTL1 block -6%, Pol iota inh -17%, POLK inh -7%, POLB inh -4% and PGK validate 18µM*.
Screening Cc1ccccc1C(=O)Nc1ccc2c(C#N)c3nc4ccccc4nc3n2c1 returned POLH inh 10µM*, WRN helicase inh 56µM*, L3MBTL1 block inconclusive, Pol iota inh 40%, POLK inh -27%, POLB inh inconclusive and Pol iota confirm inconclusive.
Screening CC(C)=CCc1cc(-c2oc3cc(O)cc(O)c3c(=O)c2O)ccc1O returned POLH inh inconclusive, WRN helicase inh -4%[11.6 µM], Pol iota inh inconclusive, POLK inh -14% and PGK validate -28%.
`COc1cc2c(C(=O)NCCN(C)C)cn(CC(C)C)c(=O)c2cc1OC` gave POLH inh inconclusive, WRN helicase inh 3%, Pol iota inh 36%, POLK inh -2% and POLB inh 3%.
`CC(C)(C)NC(=O)CN(C(=O)CS(=O)CC(=O)Nc1ccc(F)cc1)c1ccc(F)c(Cl)c1` (stereo not given) gave POLH inh -19%, WRN helicase inh 4%, L3MBTL1 block 5%, Pol iota inh 25%, POLK inh 0% and POLB inh 10%.
CCn1cc(C(=O)O)c(=O)c2cc(F)c(N3CCN(S(=O)(=O)c4ccc(NC(=O)OC)cc4)CC3)cc21 was read as POLH inh inconclusive, WRN helicase inh inconclusive, L3MBTL1 block -27%, Pol iota inh 17%, POLK inh 2%, POLB inh inconclusive and Pol iota confirm 34*.
For Cc1ccsc1/C=C1\CCc2ccccc2C1=O the results were POLH inh 2%, WRN helicase inh -4%, Pol iota inh 7%, POLK inh -3%, POLB inh -26% and PGK validate 15µM*.
Screening OCCCc1cn(-c2ccccc2)c2ccccc12 returned POLH inh -26%, WRN helicase inh -3%, L3MBTL1 block -3%, Pol iota inh 40%, POLK inh -12% and POLB inh 1%.
For C/C(=N\NC(=O)c1cc(O)cc(O)c1)c1ccc(NC(=O)Cc2ccccc2)cc1 the results were POLH inh 3.2µM*, WRN helicase inh 20µM*, Pol iota inh 5µM*, POLK inh 22µM*, POLB inh 1.6µM* and PGK validate 1.8µM*.
`CC(=O)c1ccc2c(c1)C1C=CCC1C(C(=O)O)N2` (stereo not given) gave POLH inh 1µM*, WRN helicase inh 14µM*, L3MBTL1 block 1.3µM*, Pol iota inh 1.6µM*, POLK inh 3.5µM*, POLB inh 32µM* and PGK validate 9.2µM*.
`COc1ccc(CNC(=O)COC(=O)Cc2ccsc2)cc1` gave POLH inh -13%, WRN helicase inh 1%, L3MBTL1 block 5%, Pol iota inh 5%, POLK inh -14% and POLB inh 18%.
`COCCn1c(C)cc(C(=O)COC(=O)c2ccc(N3CCCC3=O)cc2)c1C` gave POLH inh -6%, WRN helicase inh 1%, L3MBTL1 block -12%[11.4 µM], Pol iota inh -13%, POLK inh -7% and POLB inh -28%.
Screening CCOc1ccc(C=NNc2ccc(S(=O)(=O)Nc3ccccc3C(=O)O)cc2[N+](=O)[O-])cc1OC returned POLH inh inconclusive, WRN helicase inh inconclusive, L3MBTL1 block inconclusive, Pol iota inh inconclusive, POLK inh inconclusive and PGK validate 8.2µM*.
Screening Cc1ccccc1-c1nc(NCc2cccs2)c2ccccc2n1 returned POLK inh -6%[60.1 µM].
`COc1cc(/C=C2\C(=O)ON=C2c2ccccc2)cc(Cl)c1O` gave POLH inh -14%, WRN helicase inh inconclusive, L3MBTL1 block -25%, Pol iota inh inconclusive, POLK inh -10% and POLB inh -25%.
Screening Cc1ccc(S(=O)(=O)NCc2ccc(C(=O)NCCc3ccc(S(N)(=O)=O)cc3)cc2)cc1 returned POLH inh inconclusive, WRN helicase inh -3%[11.6 µM], Pol iota inh 32µM*, POLK inh -13%, POLB inh inconclusive and Pol iota confirm inconclusive.
`O=[N+]([O-])c1ccc(/C=N/Nc2ncc(-c3ccccc3)cn2)cc1` gave POLH inh -19%, WRN helicase inh -7%[57.1 µM], L3MBTL1 block -1%, Pol iota inh 35%, POLK inh -2% and POLB inh -1%.
`O=C(NC1CCCCC1)C1CCN(S(=O)(=O)c2cccc3cccnc23)CC1` gave POLH inh 1%, WRN helicase inh 0%, L3MBTL1 block 2%, Pol iota inh -20%, POLK inh -2% and POLB inh 4%.
Cc1ccc2nc(SCC(=O)Nc3ccc4c(c3)OCCO4)nc(=O)n2c1 was read as POLH inh -1%, WRN helicase inh -25%, L3MBTL1 block 27%, Pol iota inh 63% and POLK inh -11%.
`Cc1ccc2nc3sc(C(=O)Nc4ccncc4)cc3cc2c1` gave Pol iota confirm inconclusive.
COc1ccc(-c2cc(C(=O)NN)n(-c3ccccc3)n2)cc1 was read as POLH inh -10%, WRN helicase inh -16%[57.1 µM], L3MBTL1 block -3%, Pol iota inh 8%, POLK inh -20% and POLB inh 7%.
`COc1ccc2c(c1)O/C(=C\c1ccco1)C2=O` gave POLH inh -7%, WRN helicase inh -17%, Pol iota inh 22%, POLK inh -26% and POLB inh inconclusive.

High-throughput results: PubChem BioAssay, National Center for Advancing Translational Sciences (NCATS)
